Most compounds without a hit are left out; they make up all but 10% or so of the library.
HEK cytotox: HEK 293 cell cytotoxicity | Potency, µM (titrated, usually from 115 µM), without a hit: at the highest dose activity change, negative = cytotoxicity, usual class: inhibitors | HEK 293 viability, ATP luminescence (CellTiter-Glo), 48-72 h | 94,000 tested, 6.6% active | AID 1345083; further: potency means the concentration at half of the fitted maximal effect; on the % scale 0 is the no-effect control and ±100 the full control effect; nearly all actives have a fitted effect of over 60% in size
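qHTS cytotoxicity; HEK 293, 250 cells/well; compound pinned; 48 or 72 hr, 37 degree Celsius, 5% CO2, 95% humidity; CellTiter-Glo, 10 min RT; luminescence (ATP).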
Luciferase inh: blocks purified firefly luciferase enzyme activity; purified P. pyralis luciferase, luminescence, biochemical; Potency, µM (top dose mostly 115 µM), hits mostly inhibitors; 76,000 tested, 2.5% active; further: potency means the concentration at half of the fitted maximal effect; on the % scale 0 is the no-effect control and ±100 the full control effect; nearly all actives have a fitted effect of over 65% in size
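FLuc 10nM, D-luciferin 10uM, ATP 10uM, Mg acetate 10mM, Tris acetate pH 7.5, Tween/BSA; cpd qHTS; enzyme added last; CCD luminescence.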
NPR1 antag: antagonists of human natriuretic peptide receptor Npr1; Potency, µM (series often up to 46.3 µM), for inactives: top-dose activity change, negative = inhibition, most hits filed as inhibitors; P16066; 76,000 tested, 1.6% active; HEK293 hNpr1 GloSensor cGMP, ANP-stimulated luminescence; calls by dose curve; further: potency means the concentration at half of the fitted maximal effect; on the % scale 0 is the no-effect control and ±100 the full control effect; nearly all actives have a fitted effect of over 60% in size
Target sequence (P16066 whole entry, looked up): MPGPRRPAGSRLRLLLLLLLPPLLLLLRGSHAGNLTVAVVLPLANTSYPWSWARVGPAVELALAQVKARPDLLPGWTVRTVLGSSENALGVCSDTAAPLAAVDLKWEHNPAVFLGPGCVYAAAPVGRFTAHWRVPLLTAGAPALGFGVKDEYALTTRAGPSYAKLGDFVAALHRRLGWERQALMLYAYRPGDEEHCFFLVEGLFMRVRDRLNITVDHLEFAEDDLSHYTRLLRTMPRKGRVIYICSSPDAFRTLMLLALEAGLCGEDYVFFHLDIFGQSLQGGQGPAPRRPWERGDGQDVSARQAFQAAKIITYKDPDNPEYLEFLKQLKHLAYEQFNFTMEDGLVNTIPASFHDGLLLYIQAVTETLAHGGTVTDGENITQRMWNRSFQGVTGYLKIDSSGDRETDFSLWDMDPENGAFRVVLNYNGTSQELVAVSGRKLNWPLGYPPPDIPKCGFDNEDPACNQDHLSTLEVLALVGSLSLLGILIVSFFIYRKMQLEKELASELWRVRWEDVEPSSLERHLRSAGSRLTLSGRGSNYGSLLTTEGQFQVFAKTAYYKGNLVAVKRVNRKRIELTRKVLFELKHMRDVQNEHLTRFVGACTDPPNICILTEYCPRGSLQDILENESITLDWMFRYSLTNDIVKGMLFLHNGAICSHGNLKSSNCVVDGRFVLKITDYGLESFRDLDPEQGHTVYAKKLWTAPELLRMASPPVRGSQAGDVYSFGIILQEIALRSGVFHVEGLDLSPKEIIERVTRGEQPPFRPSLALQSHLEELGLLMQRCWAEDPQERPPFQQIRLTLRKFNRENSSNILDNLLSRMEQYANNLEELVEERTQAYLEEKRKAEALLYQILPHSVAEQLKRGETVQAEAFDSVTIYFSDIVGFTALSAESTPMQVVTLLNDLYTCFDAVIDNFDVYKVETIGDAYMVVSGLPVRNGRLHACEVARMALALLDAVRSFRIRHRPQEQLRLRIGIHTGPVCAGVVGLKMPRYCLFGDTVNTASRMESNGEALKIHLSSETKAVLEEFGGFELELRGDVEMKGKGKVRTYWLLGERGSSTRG
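HEK293 cells stably expressing human Npr1 and cGMP GloSensor pGS-40F, loaded 2 h with 2% GloSensor reagent, given compound 30 min at room temperature. Luminescence read before and 20 min after 0.1 nM hNppA.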
3T3 cytotox: kills NIH 3T3 cells; NIH 3T3 viability, CellTiter-Glo ATP luminescence, 48-72 h; Potency, µM (doses to about 96.7 µM), inactives show at the top dose activity change, negative = cytotoxicity, usual class: inhibitors; 94,000 tested, 4.3% active; further: potency means the concentration at half of the fitted maximal effect; on the % scale 0 is the no-effect control and ±100 the full control effect; nearly all actives have a fitted effect of over 55% in size
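Cytotoxicity is measured as loss of cellular ATP: NIH 3T3 cells (400/well) are exposed to compound for 48 or 72 hr at 37 °C, then CellTiter-Glo luminescence is imaged after 10 min at room temperature.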
GPT2 inh: inhibitors of human GPT2 alanine aminotransferase; Recombinant GPT2, coupled pyruvate oxidase/HRP Amplex Red fluorescence; Potency, µM (highest dose often 57.7 µM), inactives show at the top dose activity change, negative = inhibition, actives largely listed as inhibitors; Q8TD30; 100,000 tested, 0.25% active; further: potency means the concentration at half of the fitted maximal effect; on the % scale 0 is the no-effect control and ±100 the full control effect; nearly all actives have a fitted effect of over 60% in size
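Inhibition is scored from Amplex Red fluorescence generated when pyruvate oxidase and HRP act on pyruvate released by GPT2. Reactions contain 10ng/uL enzyme, 250uM a-KG and 2mM L-alanine and run 30 min at room temperature.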
Npr1 antag conf: confirmation of human Npr1 natriuretic peptide receptor antagonists | AID 1347044 | shares compounds with NPR1 antag | Potency, µM (series often up to 57.6 µM), inactives show top-dose activity change, negative = inhibition, most hits filed as inhibitors | 1,400 tested, 76% active | HEK293 hNpr1 cGMP GloSensor luminescence, ANP-stimulated; calls by dose curve; further: potency means the concentration at half of the fitted maximal effect; nearly all actives have a fitted effect of over 70% in size
NPR2 antag: antagonizes human Npr2, subtype selectivity check; shares compounds with NPR1 antag; 1,400 tested, 67% active; HEK293 hNpr2 GloSensor cGMP luminescence, CNP-stimulated; Potency, µM (titrated, usually from 57.6 µM), without a hit: top-dose activity change, negative = inhibition, most hits filed as inhibitors; calls by dose curve; further: potency means the concentration at half of the fitted maximal effect; nearly all actives have a fitted effect of over 70% in size
FLuc counter: FLuc enzyme inhibition, Npr1 counter-screen. shares compounds with NPR1 antag. purified FLuc enzyme, luminescence, Km substrate. Potency, µM (doses to about 57.6 µM), for the others: at the top dose activity change, negative = inhibition, hits mostly inhibitors. 1,400 tested, 0.7% active; further: potency means the concentration at half of the fitted maximal effect; 0% is about no effect
GloSensor cGMP: control cell line activity, Npr1 antagonist counter-screen | HEK293 GloSensor cGMP, SNP-stimulated, luminescence | shares compounds with NPR1 antag | Potency, µM (titrated, usually from 57.6 µM), for inactives: at the highest dose activity change, negative = inhibition, hits mostly inhibitors | 1,400 tested, 69% active; calls by dose curve; further: potency means the concentration at half of the fitted maximal effect; on the % scale 0 is the no-effect control and ±100 the full control effect; nearly all actives have a fitted effect of over 70% in size
GPT2 conf: confirmation of human GPT2 inhibitors; shares compounds with GPT2 inh; GPT2 enzyme, coupled Amplex Red pyruvate fluorescence; Potency, µM, most hits filed as inhibitors; 95 tested, 90% active
Starred values were filed as active, the others as inactive; i = inactive; ? = inconclusive; · = no result shown; [ ] = remark or other dose. Unless noted, the call rests on the fitted dose curve; in most records, active means well fitted curve in the direction sought with a large enough effect; inconclusive means small, poorly fitted or top-dose-only effect, or another doubt; inactive means no such curve, though single readings can be large; an effect the other way counts as inactive or inconclusive.

SMILES	HEK cytotox	Luciferase inh	NPR1 antag	3T3 cytotox	GPT2 inh	GPT2 conf	others
CCOC(=O)c1ccc(NC(=O)N2Cc3[nH]cnc3C[C@H]2c2nc(-c3ccncc3)no2)cc1	-11%	i	-5%	?	i	·
C=CC(=O)Nc1cccc(Nc2nc(Nc3ccc(N4CCN(C(C)=O)CC4)cc3OC)ncc2C(F)(F)F)c1	·	·	·	·	3.2µM*	2.2*
COCCn1nnnc1C1CC2(CCOCC2)C(=O)N1CCc1cccs1 (centres undefined)	0%	·	·	-7%	2%	·
CCOC(=O)c1ccc(NC(=O)Cn2c(C)cc3nc4n(c(=O)c32)CCCC4)cc1	-26%	i	2%	?	i	·
COc1ccc(CCC(=O)N2CCOc3ccc(N4CCCC4)cc3C2)cc1	?	·	·	?	3.2µM*	1.5*
COc1ccc(-n2c(CCN)n[nH]c2=O)c(C)c1	i	i	0%	1%	1%	·
COc1cc(N2CCOCC2)ccc1Nc1ncc(F)c(Nc2ccccc2NS(C)(=O)=O)n1	·	·	·	·	3.2µM*	1.9*
Cc1ccccc1C(=O)N1CCC(Cc2nc(-c3ccccc3)no2)CC1	?	i	8.9µM*	?	4%	·	Npr1 antag conf=11µM*;NPR2 antag=17µM*;FLuc counter=-3%;GloSensor cGMP=11µM*
CN(C)c1ccc2c(c1)CN(C(=O)c1cnccn1)CCO2	-4%	·	·	-19%	?	0.86*
COc1ccc(C(=O)N2CCC3(CC2)OC(=O)N(Cc2ccc(O)cc2)C3(C)c2ccccc2)cn1 (centres undefined)	?	i	-12%	?	-3%	·
Clc1ccc2c(c1)Nc1ccccc1S2	·	·	·	·	?	3.4*
CNS(=O)(=O)c1ccccc1Nc1nc(Nc2ccc(N3CCN(C)CC3)cc2OC)ncc1Br	·	·	·	·	?	2.7*
COc1ccccc1CC(=O)N1CCCc2ncc(C(=O)Nc3cccc(F)c3)cc21	63µM*	i	32µM*	89µM*	i	·	Npr1 antag conf=35µM*;NPR2 antag=35µM*;FLuc counter=-15%[86.2 µM];GloSensor cGMP=35µM*
COCC1CN(C)CC12CCN(C(=O)c1nccc3ccccc13)CC2 (centres undefined)	?	i	-18%	0%	i	·
COc1ccc(C2Cn3nnc(-c4noc(Cc5cccc(F)c5)n4)c3CO2)cc1 (centres undefined)	?	i	6%	?	?	·
CN1CCOc2c(C(=O)N3CC[S+](=O)([O-])CC3)cc(N3CCOCC3)cc21	·	·	·	·	·	2*
O=C(c1cccc(Cn2cccn2)c1)N1CCOC(c2ccc(Cl)cc2)C1 (centres undefined)	?	i	?	-14%	-10%	·
CC(C)[C@]1(O)CN(C(=O)Cc2ccc(F)cc2F)C[C@H]1C	-4%	i	2%	-16%	-6%[11.5 µM]	·
Cc1cc2c(N3CCCC3)nc(N3CCCC3)nc2n1C	·	·	·	·	?	?
O=C(c1ccc2[nH]ccc2c1)N1CCCN(c2cc(-c3ccc(Br)cc3)[nH]n2)CC1	22µM*	i	4.5µM*	32µM*	?	·	Npr1 antag conf=24µM*;NPR2 antag=24µM*;FLuc counter=-13%;GloSensor cGMP=19µM*
Cc1cnc(C(=O)N2CCCC2c2nc(CCOCC3CCCC3)no2)cn1 (centres undefined)	-13%	i	?	-14%	-15%	·	Npr1 antag conf=-23%;NPR2 antag=-17%;FLuc counter=-2%;GloSensor cGMP=-2%
COc1ccc(NC2CCCN(C(=O)C(=O)CC(C)C)C2)cc1OC (centres undefined)	1%	i	2%	2%	22µM*	3.4*
COC(=O)c1ccc2c(c1)nc1n2[C@@H](CNCc2ccc3c(c2)OCO3)COC1	?	i	?	?	-17%[88.5 µM]	·
COc1ccc(N2CC(C)(NC(C)=O)C2)cc1	·	·	·	·	·	3.5*
CC1=C[C@@H](CN2CCN(CCO)CC2)[C@H](C(C)C)C[C@H]1Cc1nnc(-c2ccc([N+](=O)[O-])cc2)o1	?	i	-3%	?	-2%	·
SMILES	HEK cytotox	Luciferase inh	NPR1 antag	3T3 cytotox	GPT2 inh	GPT2 conf	others
Cc1oc(-c2ccccc2)nc1CN1CCCC(C(=O)NCCc2noc(-c3ccccc3)n2)C1 (centres undefined)	?	i	13µM*	?	-7%	·	Npr1 antag conf=?;NPR2 antag=?;FLuc counter=5%;GloSensor cGMP=?
CC1=NS(=O)(=O)N(C)C=C1C(=O)OCc1nc(-c2cccs2)no1	-27%	i	?	-22%	-15%	·	Npr1 antag conf=24µM*;NPR2 antag=?;FLuc counter=-17%;GloSensor cGMP=22µM*
COc1cc(C)ccc1OCC(=O)c1ccc2c(c1)N(CC(=O)NCc1ccco1)C(=O)CO2	?	i	-5%	-16%	i	·
O=C(NCC1CCOCC1)Nc1ccc(F)cc1	8%	i	-3%	i	-2%	·
CC(C)(C)C1CN(Cc2cccs2)C(=O)c2cccnc2O1 (centres undefined)	?	·	·	-34%[46.1 µM]	2%[27.3 µM]	·
CC(C)CCN1CCC(N2CCN(S(=O)(=O)c3ccc4c(c3)CCCC4)CC2)C1=O (centres undefined)	?	i	?	?	-19%	·	Npr1 antag conf=-30%;NPR2 antag=-24%;FLuc counter=5%;GloSensor cGMP=-8%
CS(=O)(=O)c1ccc(-c2cnc([C@@H]3COCCN3Cc3cnc4ccccc4c3)[nH]2)cc1	-23%	i	5%	-16%	-10%	·
